In PubChem BioAssay AID371 (SRMLSC, 2006) one finds growth inhibition data, which are given here for 20 compounds.

Structures are written as SMILES. Screen size: about 3,300 compounds; about 280 (8.5%) were called active.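 How the source made its calls: active means mean growth inhibition over the two runs of 50% or more; inactive means mean growth inhibition under 50%.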 The sample as a whole holds a higher share of actives than the screen did.

This assay is described as follows: A549 NSCLC cell proliferation inhibitors – ATP luminescence, human non-small cell lung line, primary screen (AID 371).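 Further: compound exposure lasted 72 h before the ATP read; 0% = untreated cell signal and 100% = no luminescence left.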 Conditions: at 10 µM, active compounds read high.
Take `CCN(CC)c1ccc(N=Cc2c(O)n(-c3cc(OC)ccc3OC)c(=O)[nH]c2=O)cc1`: the growth inhibition is 26.8% (inactive).
The same measure for `CN1C[C@H](CNC(=O)OCc2ccccc2)C[C@@H]2c3cccc4c3c(cn4C)C[C@H]21`: 94.7% (active); for `Nc1ncc(P(=S)(N2CCOCC2)N2CCOCC2)s1`: 0.52% (inactive); for `CC1(C)CC(n2[nH]c(=O)c3c2NC(=O)CSC3c2ccccc2)CCO1` (stereo not given): 3.92% (inactive).
For the compound `CCCCc1nc(N2CCNCC2)c(C#N)c2c1CSC(C)(C)C2`, the growth inhibition was 92% (active).
In the case of `CC(=O)OC1N=C(c2ccccc2)c2ccccc2NC1=O` (stereo not given), the growth inhibition was -5.27% (inactive).
With `O=c1[nH]c2ccccc2n1C1CCN(CCCC(c2ccc(F)cc2)c2ccc(F)cc2)CC1` the figure was 93% (active).
With `COc1ccc2c(c1)c(C(=O)O)c(C)n2CC(C)C` the figure was -2.88% (inactive); with `CC[C@@H](CO)NC(=O)[C@@H]1C=C2c3cccc4c3c(cn4C)C[C@H]2N(C)C1`, 4.84% (inactive); with `O=c1[nH]c2ccccc2n1CCCN1CCC(n2c(=O)[nH]c3cc(Cl)ccc32)CC1`, 6% (inactive).
For `CC1=NOC2(C)Nc3ncnn3C(c3ccccc3)C12` (stereo not given), the growth inhibition was 6.33% (inactive).
With `C=CCOC(=O)C1=C(C)OC(N)=C(C#N)C12C(=O)N(CN1CCOCC1)c1ccccc12` (stereo not given) the figure was 0.76% (inactive); with `CCOC(=O)[C@]1(C#N)[C@@H]2C=CC(C(C)=O)=CN2[C@@H](C(N)=O)[C@@H]1c1ccsc1`, 3.86% (inactive).
In the case of `O=c1[nH]c(=O)n(-c2cccc3ccccc23)c(O)c1C=NCCCn1ccnc1`, the growth inhibition is -5.79% (inactive).
Consider `COc1cccc(-n2c(O)c(C=NCCN3CCOCC3)c(=O)[nH]c2=O)c1`, for which the growth inhibition is -0.53% (inactive).
In the case of `CCCCCCn1c(O)c(C=NCCCn2ccnc2)c(=O)[nH]c1=O`, the growth inhibition is 7.84% (inactive).
Take `CCc1nc(N2CCNCC2)c(C#N)c2c1CSC(C)(C)C2`: the growth inhibition is 49.5% (inactive).
With `COC(=O)C(O)(c1c[nH]c2ccccc12)C(F)(F)F` (stereo not given) the figure was 0.63% (inactive); with `CCN(CC)CCN=C(C)c1c(O)n(-c2ccccc2OC)c(=O)[nH]c1=O`, -2.11% (inactive); with `O=C(CN1CCN(CCO)CC1)Nc1ccc(Cl)cc1C(=O)c1ccccc1`, 13.2% (inactive).
